# Hits are enriched below; roughly 3.2% of the tested compounds scored in any of these assays.
# TRb-SRC2 inh: qHTS for Inhibitors of the Interaction of Thyroid Hormone Receptor and Steroid Receptor Coregulator 2; Thyroid hormone receptor beta (Homo sapiens), P10828; TRbeta-SRC2 peptide binding, fluorescence polarization; receptor liganded with 1 µM T3; Potency, µM (top dose mostly 106 µM), inactives show top-dose activity change, negative = inhibition, actives largely listed as inhibitors; hit rate 0.065% among 280,000;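 note: plate controls were bound peptide for no effect and peptide without receptor for full effect; nearly all actives have a fitted effect of over 50% in size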
# Target sequence (P10828 whole entry, looked up): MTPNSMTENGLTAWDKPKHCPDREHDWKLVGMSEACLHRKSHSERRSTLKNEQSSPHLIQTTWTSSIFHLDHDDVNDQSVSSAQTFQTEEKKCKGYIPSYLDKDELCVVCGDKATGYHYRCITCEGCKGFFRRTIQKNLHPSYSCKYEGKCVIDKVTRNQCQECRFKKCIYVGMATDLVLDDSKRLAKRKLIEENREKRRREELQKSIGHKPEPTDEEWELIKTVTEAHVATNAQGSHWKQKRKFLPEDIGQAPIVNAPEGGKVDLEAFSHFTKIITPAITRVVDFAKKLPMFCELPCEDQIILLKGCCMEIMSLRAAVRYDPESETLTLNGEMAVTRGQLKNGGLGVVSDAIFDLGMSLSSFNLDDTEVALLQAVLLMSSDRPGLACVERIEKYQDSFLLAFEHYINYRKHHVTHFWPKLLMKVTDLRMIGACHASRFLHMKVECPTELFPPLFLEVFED
#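 Each compound concentration gave % activity, normalized to unbound and bound Texas Red SRC2 controls, from polarization read after 5 hr ambient incubation with T3-loaded human TRb LBD.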
# Tau fluor cs: Counterscreen qHTS for Inhibitors of Tau Fibril Formation, Fluorescence Polarization. tau K18 P301L Alexa594 fluorescence, heparin fibrillization. Potency, µM (highest dose often 57.7 µM), without a hit: at the highest dose activity change, negative = decrease. hit rate 0.93% among 280,000. AID 1463, 2008; note: nearly all actives have a fitted effect of over 55% in size
#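 Human K18 P301L tau (15 uM unlabeled plus 0.24 uM Alexa 594-labeled, final) in 100 mM sodium acetate pH 7 was mixed with compound and 20 uM heparin and incubated 6 hr at 37 C.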
# Tau FP inhib: qHTS for Inhibitors of Tau Fibril Formation, Fluorescence Polarization | Microtubule-associated protein tau (Homo sapiens), P10636 | K18 P301L tau heparin fibrillization, Alexa594 FP, 6 h | Potency, µM (top dose mostly 57.7 µM), inactives show at the highest dose activity, negative = inhibition, hits mostly inhibitors | hit rate 0.39% among 280,000; note: nearly all actives have a fitted effect of over 55% in size
# Target sequence (P10636 561-689 P618L limits assumed): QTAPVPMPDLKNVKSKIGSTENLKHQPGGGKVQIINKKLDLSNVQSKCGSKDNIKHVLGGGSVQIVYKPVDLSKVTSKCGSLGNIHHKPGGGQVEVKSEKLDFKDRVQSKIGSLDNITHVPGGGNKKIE
#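 Human tau K18 […] P301L fragment, 15 uM unlabeled plus 0.24 uM Alexa 594-labeled tau (final), with compound and 20 uM heparin in 100 mM sodium acetate pH 7; 6 hr at 37 C, then Alexa 594 FP read.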
# TexasRed fluor: Total Fluorescence Counterscreen for Inhibitors of the Interaction of Thyroid Hormone Receptor and Steroid Receptor Coregulator 2; TRb/SRC2 Texas Red total fluorescence interference; Potency, µM (titrated, usually from 106 µM), without a hit: top-dose fluorescence change, negative = quenching; hit rate 0.29% among 280,000; AID 1479, 2009; active = well fitted curve in either direction with a large enough effect; inconclusive = small, poorly fitted or top-dose-only effect
#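 Flags fluorescent or light-absorbing compounds by total fluorescence, S + 2P, at 555 nm excitation and 632 nm emission. Mixture: 20 nM Texas Red SRC2 peptide, 0.6 uM human TRb LBD, 1 uM T3, 5% DMSO; compound exposure 5 h at ambient temperature.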
# Tau ThT inhib: qHTS for Inhibitors of Tau Fibril Formation, Thioflavin T Binding; recombinant tau K18 P301L (four-repeat tau fragment), heparin-induced fibrillization, ThT fluorescence; Potency, µM (top dose mostly 57.4 µM), for the others: at the top dose activity, negative = inhibition, usual class: inhibitors; hit rate 2.1% among 270,000; note: nearly all actives have a fitted effect of over 55% in size
#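 Heparin-induced fibrillization of the P301L-mutant K18 repeat-domain fragment of human tau was followed by ThT binding in quantitative high-throughput format.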
# GoLoco inh red: qHTS Assay for Inhibitors of RGS12 GoLoco Motif Activity (Red Fluorophore). Gai1:RGS12 GoLoco peptide FP, rhodamine, 10 min. hit rate 0.44% among 230,000. Potency, µM (titrated, usually from 61.6 µM), inactives show at the top dose activity, negative = inhibition, usual class: inhibitors; active = well fitted inhibition curve with a large enough effect, not every such curve was filed as active; inactive = no such curve, though single readings can be large or run the other way; note: nearly all actives have a fitted effect of over 30% in size
# * hit, by the source's call; ? = inconclusive; · = not tested or not shown; ! = not active in a repeat; [ ] = another dose, or the depositor's remark. Unless noted, calls come from the whole dose curve; as a rule, active = well fitted curve in the direction sought with a large enough effect; inconclusive = small, poorly fitted or top-dose-only effect, or another doubt; inactive = no such curve, though single readings can be large; an effect the other way counts as inactive or inconclusive. Unless noted, % is set by controls: 0 for no effect and ±100 for the full control effect; potency is the fitted concentration of half-maximal effect.
SMILES,TRb-SRC2 inh,Tau fluor cs,Tau FP inhib,TexasRed fluor,Tau ThT inhib,GoLoco inh red
O=C(NCC1CCCCC1)c1nnc(C(=O)NCC2CCCCC2)c2c1[nH]c1ccccc12,-2.1%,-7.6%,-5.4%,-0.6%,-0.8%,-1.3%
COc1ccc2c(c1)C(c1ccccc1C)CC(=O)O2 (stereo unspecified),13.0%,?,8.1%[81.3 µM],-0.6%,-9.4%[81.4 µM],4.0%[88.7 µM]
CC(=O)OCC1OC(C#CCC2CCCCC2)C=CC1OC(C)=O (stereo unspecified),-3.5%[11.2 µM],-21.4%[11.6 µM],-7.6%[11.6 µM],-1.5%[11.2 µM],?,·
COc1ccc(-c2cc(-c3ccccc3O)[nH]n2)cc1,-6.7%,-5.1%,7.6%,-5.9%,-17.7%,·
Cc1cccc(S(=O)(=O)c2c(N)n(/N=C/c3ccco3)c3nc4ccccc4nc23)c1,?,?,-1.0%,-6.2%,?,204.4%
O=C(Nc1cc(Cl)cc(Cl)c1)c1ccc(F)c(S(=O)(=O)NC2CCCCC2)c1,-0.7%,?,7.08µM*,-0.2%,4.9%,·
COc1ccc2c(c1)Cc1sc(NC(C)=O)nc1-2,1.6%,?,?,-5.8%,31.6µM*,-12.0%
O=C(c1ccc(CS(=O)(=O)c2c(Cl)cccc2Cl)o1)N1CCN(c2ccccc2)CC1,-24.1%,-23.3%,6.0%,6.31µM*[quencher],-7.3%,·
CSCC[C@H](NC(=O)[C@H](CC(C)C)N(C)C(=O)[C@@H]1CCCN1C(=O)[C@H](Cc1ccccc1)NC(=O)[C@H](Cc1ccccc1)NC(=O)CCC(C)N)C(=O)O (stereo partly specified),7.3%,·,·,-11.5%,·,·
O=C(COC(=O)c1cn(-c2ccccc2)nc1-c1ccc(F)cc1)Nc1ncc(Cl)cc1Cl,-7.2%,?,0.4%,2.4%,-6.3%,27.9%
C/C(=C\C(=O)c1cccnc1)Nc1ccc(O)cc1,14.1µM*,-17.3%,-1.3%,20.6%,?,-2.4%
CN1CCN(C2=Nc3c(Cl)cc(Cl)c4cccc2c34)CC1,5.3%,-12.8%,4.2%,-1.1%,17.8µM*,56.5%
CN1C(=S)SC(/[N+]([O-])=C/c2ccc(Cl)cc2)C1(C)C (stereo unspecified),0.9%,10.2%,-0.1%,-0.4%,·,7.0%
CCc1cc(C(=O)O)c(NC(=O)/C=C/c2ccc(OC)cc2)s1,8.5%,?,-1.6%,-8.9%,12.6µM*,-0.5%
COc1cc(/C=N/NC(=O)c2sc(N)c(C#N)c2C)cc(Br)c1O,11.9%,?,14.0%,?,4.47µM*,16.4%
CCOC(=O)Cc1csc(NC(=O)c2sc3nc4ccc(C)cc4cc3c2N)n1,-2.8%,-15.7%,9.0%,-4.0%,3.16µM*,11.7%
Cc1ccc(/C=C/C(=O)Nc2ccc3nc(N4CCC(C)CC4)cc(C)c3c2)cc1,7.1%,6.31µM*[quencher],0.0%,-1.8%,2.51µM*,·
CCc1ccccc1NS(=O)(=O)c1ccc2[nH]cc(C(=O)NC3CCCC3)c(=O)c2c1,-3.5%,?,12.6µM*,-0.7%,6.5%,-4.0%
CC(=O)OC[C@@H]1O[C@H](C/C=N\OC[C@@H](O)COCc2ccco2)C=C[C@@H]1OC(C)=O,0.1%[11.2 µM],-5.2%[11.6 µM],-0.3%[11.6 µM],-2.8%[11.2 µM],-4.5%[11.5 µM],·
CCOc1ccc(Nc2cc(Nc3ccccc3OCC)nc(C=C(C#N)C#N)n2)cc1,-1.5%,-19.3%,1.0%,-7.0%,2.82µM*,4.6%
C=CCOC(/C=C/c1ccccc1)CC (stereo unspecified),-4.3%,·,·,-1.2%,·,·
O=C1C[C@H](c2ccc(-c3ccccc3)cc2)N1S(=O)(=O)c1ccccc1[N+](=O)[O-],-1.2%,·,·,-2.0%,·,·
O=C1CSc2ccc(C(=O)Nc3cccc(S(=O)(=O)Nc4ccc(Br)cc4)c3)cc2N1,7.7%,10µM*[quencher],17.8µM*,1.7%,6.2%,-10.3%
CC/C(=N\Nc1ccccc1[N+](=O)[O-])c1ccc(O)cc1,-10.4%,4.47µM*[quencher],-10.9%,-5.5%,1.78µM*,6.9%
O=c1cc(O)sc2ccccc12,0.5%,1.2%,2.2%,-0.1%,-10.0%,11.3%
SMILES,TRb-SRC2 inh,Tau fluor cs,Tau FP inhib,TexasRed fluor,Tau ThT inhib,GoLoco inh red
COC(=O)[C@@H]1C(O)[C@@H](C(=O)OC)[C@H](C)N(C)[C@@H]1C (stereo partly specified),·,·,·,·,·,-1.8%[14.2 µM]
CCOC(=O)c1ccc(Nc2ncnc3ccc(C)cc23)cc1,3.6%,-8.2%,-4.3%,-1.7%,0.2%,0.2%
C/C(CCC1CC(C)OC1=O)=N/Nc1nc(-c2ccccc2)cs1 (stereo unspecified),4.3%,?,?,-1.9%,28.2µM*,-6.3%
CCOC(=O)N1CCC2(CC1)C(C#N)=C(N)Oc1c2c(C)nn1-c1cccc(Cl)c1,1.1%,?,-12.3%,-1.3%,22.4µM*,17.0%
CCCN(Cc1ccccc1)C(=S)Nc1ccc(OCC)cc1,2.7%,-16.7%,1.1%,1.1%,-10.4%,1.5%
CCC/C(C)=N/NC(=O)c1ccccc1O,15.4%,5.1%,1.4%,-6.6%,-5.6%,8.5%
COc1ccc(CNc2ccnc(-c3c(C)noc3C)n2)c(OC)c1,·,·,·,·,·,-4.4%
O=[N+]([O-])c1ccc(N=Nc2c(Cl)cc(O)cc2Cl)cc1,0.8%,8.91µM*[quencher],31.6µM*,-8.9%,·,-6.1%
COc1cc(/C=C2\SC(=O)NC2=O)ccc1Oc1ccc([N+](=O)[O-])cc1[N+](=O)[O-],-16.5%,?,-9.8%,-9.1%,14.1µM*,-6.5%
CCOC(=O)c1cccc(NC(=O)N2CCC(CN3CCc4ccccc4C3)CC2)c1,2.7%,-6.2%,0.6%,-6.6%,-5.0%,·
COC(=O)CCC(=O)OC1(C)C(=O)C=C2C=C3CCCN3C=C2C1=O (stereo unspecified),0.5%[11.2 µM],-5.8%[11.6 µM],?,0.5%[11.2 µM],10µM*!,-0.2%[14.2 µM]
